Drawing on PubChem BioAssay (Tox21), this text covers Potency and outcome for 10 compounds.

Unmarked numbers belong to inactive results. Results filed as inconclusive are left out. The source made the active and inactive calls. Unless noted, calls come from the whole dose curve; as a rule, active = well fitted curve in the direction sought with a large enough effect in the repeat runs; inconclusive = weak or mixed curves; inactive = no such curve, though single readings can be large; an effect the other way counts as inactive or inconclusive.

A short description of assay [1]: qHTS assay for small molecules that induce genotoxicity in human embryonic kidney cells expressing luciferase-tagged ATAD5 (AID 651632). Note: nearly all actives have a fitted effect of over 15% in size. The method in brief: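 Cells were seeded at 2,000 per well, dosed with compound, and incubated 16 hr at 37C in 5% CO2. Luciferase activity was then quantified after a 30 min room-temperature incubation with Amplite.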
Assay [2] is described as follows: qHTS assay for small molecules that induce genotoxicity in human embryonic kidney cells expressing luciferase-tagged ATAD5 - cell viability (AID 651634; calls by dose curve; note: nearly all actives have a fitted effect of over 25% in size). The essentials: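 Cells (HEK293T, luciferase-tagged ATAD5) are seeded at 2,000 per well, dosed with compound or DMSO vehicle, and incubated 15.5 hr at 37C and 5% CO2. CellTiter-Fluor is added for 30 min before fluorescence is measured.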

Assay [3] can be described thus: qHTS assay for small molecule disruptors of the mitochondrial membrane potential - cell viability (AID 720634; calls by dose curve;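 note: human HepG2 liver cancer cells; series mostly up to about 83 µM; nearly all actives have a fitted effect of over 20% in size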). The method in brief:
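Cytotoxicity was measured by ATP quantitation in HepG2 wells that had first been treated with compound for 1 hr and stained with m-MPI dye; CellTiter-Glo incubation was 30 min at room temperature.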

Assay [4] in a line: qHTS assay to test for compound auto fluorescence at 590 nm (red) in HepG2 cells (AID 720674). The method in brief:
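Red autofluorescence (Ex/Em 540/590 nm, Rose Bengal sodium equivalents) was measured in HepG2 cells, 2,000 per well in MEM plus 10% FBS, plated overnight at 37 C. Readings were taken 1 hr after adding 23 nL compound or DMSO, at 37 C and 5% CO2.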

Assay [5] can be described thus: qHTS assay to test for compound auto fluorescence at 460 nm (blue) in HEK293 cells (AID 720678). The method in brief:
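Blue-channel (Ex/Em 405/460 nm) intensity measured in HEK293 cultures after overnight compound exposure at 37C; signal expressed relative to triamterene. Cells plated 2,000 per well in 10% dialyzed FBS medium and allowed 4-5 hr to attach.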

Assay [6] in a line: qHTS assay to test for compound auto fluorescence at 460 nm (blue) in HEK293 cell free culture (AID 720681). The method in brief:
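Blue fluorescence (Ex 405/Em 460 nm, triamterene-equivalent) was read immediately after pin transfer of compound or DMSO into medium (DMEM, 10% FBS) without cells.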

Assay [7] can be described thus: qHTS assay to test for compound auto fluorescence at 535 nm (green) in HEK293 cell free culture (AID 720682). The method in brief:
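Measurement is a direct plate read of green fluorescence (485 nm in, 535 nm out) after compound addition to serum-supplemented DMEM lacking cells, with fluorescein used to express intensities.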

A short description of assay [8]: qHTS assay to test for compound auto fluorescence at 590 nm (red) in HEK293 cell free culture (AID 720683). The essentials:
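Red-channel autofluorescence of compounds in culture medium (DMEM, 10% FBS), no cells, measured at 540/590 nm. Rose Bengal sodium is the reference fluorophore for equivalence.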

Assay [9] can be described thus: qHTS assay to test for compound auto fluorescence at 590 nm (red) in HepG2 cell free culture (AID 720684). The method in brief:
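Cell-free; medium MEM + 10% FBS; compound or DMSO added by pintool; read Ex 540/Em 590 nm; Rose Bengal sodium as red reference fluorophore.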

The nature of assay [10]: qHTS assay to test for compound auto fluorescence at 460 nm (blue) in HepG2 cell free culture (AID 720685). The essentials: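 Cell-free plates of MEM plus 10% FBS received 23 nL compound or DMSO vehicle; blue-channel (405/460 nm) intensity scored against triamterene as reference fluorophore.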
Assay [11] is described as follows: qHTS assay to test for compound auto fluorescence at 460 nm (blue) in HepG2 cells (AID 720687). The method in brief: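 Blue-channel autofluorescence (Ex/Em 405/460 nm, triamterene-equivalent) was measured after 1 hr compound exposure at 37 C, 5% CO2. Cells were HepG2, plated overnight at 37 C in MEM plus 10% FBS.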
Assay [12] is described as follows: qHTS assay to identify small molecule antagonists of the glucocorticoid receptor (GR) signaling pathway - cell viability counter screen (AID 720693). Note: nearly all actives have a fitted effect of over 55% in size.
The nature of assay [13]: qHTS assay to identify small molecule antagonists of the thyroid receptor (TR) signaling pathway - cell viability counter screen (AID 743064). Note: nearly all actives have a fitted effect of over 50% in size. Note: potency is the fitted concentration of half-maximal effect. The method in brief: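 Compounds were tested on GH3.TRE-Luc cells in the presence of T3 at 1 nM final. Following 23.5 h at 37 °C, cell viability was quantified by CellTiter-Fluor.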
The target of assay [14] is Aromatase (Homo sapiens) (UniProt P11511). Put plainly: qHTS assay to identify aromatase inhibitors (AID 743083). Note: series mostly up to about 70 µM; nearly all actives have a fitted effect of over 55% in size.
Assay [15] can be described thus: qHTS assay to identify aromatase inhibitors - cell viability counter screen (AID 743084).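 Note: cells stimulated with testosterone during compound exposure; nearly all actives have a fitted effect of over 55% in size.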
Assay [16] deals with Aryl hydrocarbon receptor (Homo sapiens) (UniProt P35869). Put plainly: qHTS assay to identify small molecule that activate the aryl hydrocarbon receptor (AhR) signaling pathway (AID 743085). Note: nearly all actives have a fitted effect of over 15% in size. Note: potency is the fitted concentration of half-maximal effect. The essentials:
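24 h compound exposure, 37C, HepG2-derived HG2L7.5c1 cells with DRE-responsive luciferase. Readouts: fluorescence viability, then luminescence at room temperature after 30 min.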

Assay [17] deals with Acetylcholinesterase (Homo sapiens) (UniProt P22303). Put plainly: Acetylcholinesterase (AChE) small molecule antagonists: colormetric cell-based qHTS assay (AID 1347395; calls by dose curve; note: nearly all actives have a fitted effect of over 30% in size). The method in brief:
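In this cell-based qHTS, attached SH-SY5Y cells were treated with test chemicals for 30 min, after which acetylthiocholine hydrolysis was followed by DTNB colour development over 90 min at 37 C.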

The target is the same in assay [18]. Nature of the assay: Acetylcholinesterase (AChE) small molecule antagonists: enzyme-based qHTS assay (AID 1347397; calls by dose curve; note: nearly all actives have a fitted effect of over 55% in size). The following applies: Potency: AChE enzyme activity inhibition; outcome: AChE enzyme activity inhibition. The essentials: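 Colorimetric DTNB readout of acetylthiocholine hydrolysis, 10 min at room temperature, after 30 min room-temperature exposure of 50 mU/mL recombinant human enzyme to compound; DMSO vehicle control.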

Assay [19] has the same target. Put plainly: Acetylcholinesterase (AChE) small molecule antagonists: fluorescence cell-based qHTS assay (AID 1347398; calls by dose curve; note: nearly all actives have a fitted effect of over 50% in size). Conditions: Potency: AChE activity; outcome: AChE activity. The method in brief:
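Cellular AChE activity read as thiocholine from acetylthiocholine hydrolysis, detected by Thiolite Green fluorescence at 490/520 nm after 40 min at room temperature. Compounds were pre-incubated 30 min at 37 C on adherent SH-SY5Y cells.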

A short description of assay [20]: qHTS assay to test for compound auto fluorescence at 535 nm (green) in HEK293 cells (AID 720680).

Sequence of Aryl hydrocarbon receptor (Homo sapiens) (P35869 whole entry, looked up): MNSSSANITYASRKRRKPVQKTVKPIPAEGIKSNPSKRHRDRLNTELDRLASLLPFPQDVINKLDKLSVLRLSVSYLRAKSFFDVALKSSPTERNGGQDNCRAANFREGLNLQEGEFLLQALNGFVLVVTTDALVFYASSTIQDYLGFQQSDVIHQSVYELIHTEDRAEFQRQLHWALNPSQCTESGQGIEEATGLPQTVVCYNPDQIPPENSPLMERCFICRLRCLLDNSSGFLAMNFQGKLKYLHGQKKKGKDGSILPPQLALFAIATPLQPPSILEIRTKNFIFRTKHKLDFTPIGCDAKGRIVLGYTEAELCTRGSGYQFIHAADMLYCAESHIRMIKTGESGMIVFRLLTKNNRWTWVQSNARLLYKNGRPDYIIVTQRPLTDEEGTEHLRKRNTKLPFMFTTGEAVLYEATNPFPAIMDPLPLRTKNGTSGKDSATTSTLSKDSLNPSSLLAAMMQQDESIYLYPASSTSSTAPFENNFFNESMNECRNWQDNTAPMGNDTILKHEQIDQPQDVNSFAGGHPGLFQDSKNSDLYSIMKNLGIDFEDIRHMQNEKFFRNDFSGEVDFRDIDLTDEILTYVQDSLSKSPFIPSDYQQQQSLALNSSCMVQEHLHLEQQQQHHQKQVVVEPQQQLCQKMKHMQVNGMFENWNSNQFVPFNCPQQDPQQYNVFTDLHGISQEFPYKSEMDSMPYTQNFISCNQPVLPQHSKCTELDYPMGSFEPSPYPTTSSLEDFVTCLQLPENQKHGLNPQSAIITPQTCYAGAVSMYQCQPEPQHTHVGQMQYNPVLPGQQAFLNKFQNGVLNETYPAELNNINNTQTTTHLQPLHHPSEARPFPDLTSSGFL
Sequence of Acetylcholinesterase (Homo sapiens) (P22303 whole entry, looked up): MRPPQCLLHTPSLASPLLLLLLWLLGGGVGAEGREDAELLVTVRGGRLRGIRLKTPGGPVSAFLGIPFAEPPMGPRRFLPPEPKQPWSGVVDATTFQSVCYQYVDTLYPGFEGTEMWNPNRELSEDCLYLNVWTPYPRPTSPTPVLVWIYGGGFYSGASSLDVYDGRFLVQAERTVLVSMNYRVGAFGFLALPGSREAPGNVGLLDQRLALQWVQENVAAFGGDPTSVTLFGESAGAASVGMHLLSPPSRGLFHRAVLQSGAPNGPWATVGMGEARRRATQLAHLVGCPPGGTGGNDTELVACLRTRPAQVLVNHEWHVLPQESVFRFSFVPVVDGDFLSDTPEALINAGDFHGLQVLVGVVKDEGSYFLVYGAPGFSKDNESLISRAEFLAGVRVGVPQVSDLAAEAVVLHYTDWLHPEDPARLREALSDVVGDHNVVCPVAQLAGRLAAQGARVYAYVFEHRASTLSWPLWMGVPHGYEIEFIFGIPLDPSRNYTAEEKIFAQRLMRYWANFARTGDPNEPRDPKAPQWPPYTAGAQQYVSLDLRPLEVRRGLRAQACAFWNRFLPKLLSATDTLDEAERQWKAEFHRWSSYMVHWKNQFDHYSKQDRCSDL
Sequence of Aromatase (Homo sapiens) (P11511 whole entry, looked up): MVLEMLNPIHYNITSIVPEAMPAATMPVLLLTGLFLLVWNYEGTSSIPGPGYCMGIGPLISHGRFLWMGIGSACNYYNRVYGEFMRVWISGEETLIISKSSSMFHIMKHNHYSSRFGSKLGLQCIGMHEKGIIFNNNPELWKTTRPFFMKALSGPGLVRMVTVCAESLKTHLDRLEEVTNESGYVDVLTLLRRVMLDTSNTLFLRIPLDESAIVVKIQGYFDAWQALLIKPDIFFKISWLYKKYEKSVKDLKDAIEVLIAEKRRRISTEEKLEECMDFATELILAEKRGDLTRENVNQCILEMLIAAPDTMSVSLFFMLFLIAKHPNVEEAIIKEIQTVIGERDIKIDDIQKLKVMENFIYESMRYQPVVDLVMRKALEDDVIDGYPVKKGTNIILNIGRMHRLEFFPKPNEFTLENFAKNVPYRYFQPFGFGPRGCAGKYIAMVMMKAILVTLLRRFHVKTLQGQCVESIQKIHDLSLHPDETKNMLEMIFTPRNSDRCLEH

Take `C[C@@H]1[C@H](O)[C@@H](C)/C=C/C=C/CC/C=C/C=C/C=C/C=C/[C@H](O[C@H]2O[C@@H](C)[C@H](O)[C@@H](N)[C@H]2O)CC2O[C@](O)(C[C@@H](O)[C@H](O)CC[C@@H](O)C[C@@H](O)C[C@@H](O)CC(=O)O[C@H]1C)C[C@H](O)[C@H]2C(=O)O`: the Potency result in assay [1], in [2], in assay [3], in assay [5], in [6] and in assay [7] was “inactive” each time. Besides, the Potency result in assay [10], in assay [11], in assay [12], in assay [13], in assay [14] and in assay [15] was “inactive” throughout. For the same compound, in assay [16], the Potency result was “inactive”. The result in assay [4], in [8] and in assay [9] was inactive.

As for `CN1[C@@H]2CC[C@H]1CC(OC(=O)C(CO)c1ccccc1)C2` (stereo partly specified), in assay [14], the Potency entry was “inactive”.

As for `CC1(C)C(C=C(Cl)Cl)C1C(=O)OCc1cccc(Oc2ccccc2)c1` (stereo unspecified), the Potency entry in [14], in [16], in assay [17], in [18] and in [19] was “inactive” throughout.

Turning to `CC1(C)S[C@@H]2[C@H](N)C(=O)N2[C@H]1C(=O)O`, the Potency result in assay [1], in assay [2], in assay [3], in [5], in assay [20] and in assay [6] was “inactive” each time. The Potency entry in [7], in assay [10], in assay [11], in assay [12], in assay [13] and in assay [14] was “inactive” each time. The Potency result in [15] and in assay [16] was “inactive” each time. In addition, the result in [4] and in assay [8] was inactive.

Consider `COc1ccc(C)cc1N`, for which the Potency entry in assay [14], in [16], in [17], in assay [18] and in assay [19] was “inactive” each time.

As for `C[C@@H]1[C@H]2Cc3ccc(O)cc3[C@]1(C)CCN2C`, the Potency result in assay [1], in [2], in assay [3], in assay [5], in assay [20] and in assay [6] was “inactive” throughout. For the same compound, the Potency result in assay [7], in assay [10], in [11], in assay [12], in assay [15] and in [16] was “inactive” in each case. Moreover, the compound was classed as inactive in assay [4], in assay [8] and in [9].

`Cc1ccc([N+](=O)[O-])cc1N`: the Potency entry in assay [14], in assay [17], in assay [18] and in assay [19] was “inactive” each time. The Potency in [16] was 61.1 µM (active).

As to `COc1cc(C[C@H](C)N)c(OC)cc1C`, the Potency entry in [1], in [2], in assay [3], in assay [5], in assay [20] and in assay [6] was “inactive” in each case. The Potency entry in assay [7], in [10], in [11], in assay [12], in assay [13] and in [14] was “inactive” throughout. The Potency entry in assay [15] was “inactive”. Besides, the compound was called inactive in assay [4], in [8] and in assay [9].

For `CCN(CC)/[N+]([O-])=N/O`, the Potency result in assay [3], in [5], in assay [20], in [6], in [7] and in [10] was “inactive” in each case. Further, the Potency entry in assay [11], in assay [12], in assay [13], in [14], in assay [15] and in assay [16] was “inactive” throughout. In addition, the outcome in assay [4], in [8] and in [9] was inactive.

Regarding `C[C@@H]1[C@@H]2Cc3ccc(O)cc3[C@@]1(C)CCN2CCc1ccccc1`, the Potency result in assay [1], in [2], in [3], in assay [5], in assay [20] and in assay [6] was “inactive” each time. The Potency result in assay [7], in [10], in [11], in assay [12], in assay [14] and in [15] was “inactive” throughout. For the same compound, the compound was called inactive in assay [4], in assay [8] and in assay [9]. In addition, the Potency in assay [13] is 60.4 µM (active); in assay [16], 8.53 µM (active).
